Measurements reported in PMC6212790, “How bacterial xenogeneic silencer rok distinguishes foreign from self DNA in its resident genome”.
Whole data set: some 33,000 sequences, median “e-score” near -0.037, cut for the highest 2% near 0.34. This is one part of a sample in which the highest values are shown more often than they occur.

target: T1, GST-Rok (full length) (Bacillus subtilis subsp. subtilis str. …, UniProt O34857 1-191); experiment: protein binding microarray; Rok is a gene silencer of Bacillus subtilis; high values mean tight binding; conditions: protein: recombinant; tags: GST (pTH5325, pDEST15-Magic modified); dsDNA, one strand shown
T1 sequence: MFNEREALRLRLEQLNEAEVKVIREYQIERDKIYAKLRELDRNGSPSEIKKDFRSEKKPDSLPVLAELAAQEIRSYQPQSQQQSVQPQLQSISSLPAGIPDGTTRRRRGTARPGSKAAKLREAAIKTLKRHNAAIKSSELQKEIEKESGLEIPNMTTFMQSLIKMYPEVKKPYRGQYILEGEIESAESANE
In short: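 Every oligonucleotide joins a 25-mer constant primer to a 35-mer variable part drawn from a de Bruijn sequence of order 10, so each non-palindromic 8-mer appears at least 32 times and each palindromic 8-mer 16 times. The preference for every 8-mer is reported as a unitless, rank-based enrichment score (E-score). This score spans 0.5 for the most favored 8-mer to −0.5 for the most disfavored.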

Point of comparison: CCCGGCAC, binding signal -0.109 E-score. Against it:
- GCGGATCA — lower, -0.193 E-score
- ACAAGGAA — higher, -0.0483 E-score
- ATTCACCC — higher, 0.0731 E-score
- CTTACTAC — higher, 0.169 E-score
- ATTACTAG — higher, 0.398 E-score
- GTTACTAA — higher, 0.283 E-score
- ATTACTAC — higher, 0.355 E-score
- ATTACTAA — higher, 0.357 E-score
- ATTACTCG — higher, 0.225 E-score
- ATTACTGG — higher, -0.0684 E-score
- ATTACTGC — higher, 0.138 E-score
- CTTACTAA — higher, 0.222 E-score
- AGGTCCAG — lower, -0.187 E-score
- ACTGGCCG — higher, 0.00991 E-score
- AGCGGCTC — lower, -0.196 E-score
- GTCGCTTA — higher, -0.0639 E-score
- GTTACATA — higher, 0.212 E-score
- AACGTTAT — higher, 0.216 E-score
- AACGTTAG — higher, 0.344 E-score
- AACGTTAC — higher, -0.0148 E-score
- GCATTCCA — lower, -0.149 E-score
- CGCGTCCA — lower, -0.16 E-score
- ATGCTTCG — higher, -0.00471 E-score
- GCGCAGAA — higher, -0.0702 E-score
- TGTATACA — higher, 0.351 E-score
- CGTATACA — higher, 0.227 E-score
- GATATACC — higher, 0.291 E-score
- ACTATACA — higher, 0.322 E-score
- GGTATACA — higher, 0.187 E-score
- AATATACA — higher, 0.388 E-score
- TATATACA — higher, 0.409 E-score
- AATATACC — higher, 0.394 E-score
- CATATACC — higher, 0.259 E-score
- AATACACA — higher, 0.234 E-score
- GATATACA — higher, 0.25 E-score
- CATATACA — higher, 0.258 E-score
- GCTGCTGA — lower, -0.177 E-score
- CTTCCTTA — lower, -0.172 E-score
- CTAGGAAG — higher, -0.0907 E-score
- AGTACGCA — higher, 0.194 E-score
- AGTATACA — higher, 0.271 E-score
- ACTATACT — higher, 0.26 E-score
- AGTATACC — higher, 0.164 E-score
- AGTATACT — higher, 0.338 E-score
- AATATACT — higher, 0.395 E-score
- AATATACG — higher, 0.268 E-score
- CATAAAAG — higher, 0.102 E-score
- AGTGCGTC — higher, 0.0828 E-score
- ACCTCCAA — higher, -0.0283 E-score
- TCACGTGA — higher, -0.0446 E-score
- TGGCCGAA — lower, -0.123 E-score
- ACCTAGAC — higher, 0.0548 E-score
- AATTATAC — higher, 0.377 E-score
- AATTATCG — higher, 0.217 E-score
- CATTATAC — higher, 0.265 E-score
- GATTATAC — higher, 0.217 E-score
- AATTATAG — higher, 0.381 E-score
- ACTTATAT — higher, 0.332 E-score
- CATTATAA — higher, 0.228 E-score
- AATTATAA — higher, 0.361 E-score
- GATTATAA — higher, 0.208 E-score
- AATTATAT — higher, 0.407 E-score
- AGTTATAT — higher, 0.291 E-score
- CATTATAG — higher, 0.255 E-score
- ACAGGTCT — lower, -0.119 E-score
- TGCTGAAA — higher, -0.0464 E-score
- GCAACTGA — higher, -0.0401 E-score
- ACAAGTAA — higher, 0.185 E-score
- ACCTATGG — lower, -0.177 E-score
- GACAATGA — higher, -0.0569 E-score
- GTCATCTA — higher, 0.113 E-score
- GCAGACGC — lower, -0.181 E-score
- ATGGTAAC — higher, 0.214 E-score
- AACTAGTT — higher, 0.441 E-score
- AACTAGTG — higher, 0.39 E-score
- TACTAGCA — higher, 0.243 E-score
- AACTAGTC — higher, 0.206 E-score
- AACTAGCT — higher, 0.317 E-score
- AGCTAGTA — higher, 0.373 E-score
- TACTAGTA — higher, 0.45 E-score
- GGCTAGTA — higher, 0.0598 E-score
- CACTAGTG — higher, 0.0643 E-score
- AACTAGCG — higher, 0.241 E-score
- TACTAGGA — higher, 0.183 E-score
- AGCTAGTC — higher, 0.078 E-score
- CTGACCAC — lower, -0.141 E-score
- ACCGGACT — higher, -0.00817 E-score
- ATTGTTAC — higher, 0.15 E-score
- AAGCTTCC — higher, -0.103 E-score
- CTAGCTTA — higher, 0.26 E-score
- AAGTCGAT — higher, 0.0686 E-score
- GATCTCAA — lower, -0.162 E-score
- CCGCTCAG — higher, -0.0853 E-score
- AACTAGGC — higher, 0.118 E-score
- AACTAGGG — higher, -0.00258 E-score
- CACTAGTA — higher, 0.205 E-score
- GACTAGGA — higher, -0.00844 E-score
- AACTAGTA — higher, 0.471 E-score
- GACTAGTC — higher, 0.224 E-score
- GACTAGTA — higher, 0.365 E-score
- AACTAGGT — higher, 0.361 E-score
- ACCTAGTA — higher, 0.292 E-score
- CCGAATTA — higher, 0.235 E-score
- AGAGTGAA — higher, -0.0866 E-score
- GTAAGCAA — higher, 0.0243 E-score
- ACCTTACT — higher, 0.101 E-score
- AGTAATTA — higher, 0.381 E-score
- GGTAATCA — higher, 0.0323 E-score
- CGTAATTA — higher, 0.328 E-score
- CATAATTC — higher, 0.126 E-score
- GATAATTA — higher, 0.223 E-score
- GGTAATTA — higher, 0.375 E-score
- CATAATTA — higher, 0.362 E-score
- AGTAATTG — higher, 0.29 E-score
- AGTAATTC — higher, 0.29 E-score
- CACAGTGA — higher, 0.137 E-score
- TAATTTCA — higher, 0.273 E-score
- GCTACGTA — higher, 0.298 E-score
- ACCGGCAT — higher, -0.0275 E-score
- GGAAGGTA — higher, 0.0109 E-score
- ATAAACTA — higher, 0.361 E-score
- GTAAACTA — higher, 0.351 E-score
- GTAAACGA — higher, -0.0497 E-score
- ATAAACTG — higher, 0.175 E-score
- GTAAACAA — higher, 0.0786 E-score
- ATAAACTC — higher, 0.15 E-score
- CTAAACTC — higher, 0.235 E-score
- CTAAACGA — higher, -0.072 E-score
- CTAAACTA — higher, 0.336 E-score
- AAAACTCT — higher, 0.171 E-score
- AAGGACGA — lower, -0.157 E-score
- CTCATCCA — higher, 0.013 E-score
- GCTCCTAC — lower, -0.158 E-score
- ACAAGACG — higher, -0.0878 E-score
- CGTTAAGA — higher, -0.0916 E-score
- ATAACACG — higher, 0.22 E-score
- GACTGATA — higher, 0.238 E-score
- CAGAATAG — higher, 0.106 E-score
- CGTTCGGA — higher, -0.107 E-score
